Screens deposited in PubChem BioAssay by National Center for Advancing Translational Sciences (NCATS).
Rows were chosen to be rich in hits. Some 12% of all compounds tested hit in one or more screens of this group.
SARS PLP yeast – SARS-CoV PLP inhibition in yeast | S. cerevisiae expressing SARS-CoV PLpro, growth rescue | Potency, µM (series often up to 32.9 µM), hits mostly activators | 330,000 compounds, 0.19% hits; calls by dose curve; further: nearly all actives have a fitted effect of over 55% in size
Pf growth 48h – P. falciparum growth inhibition at 48 hours (one generation); AID 504832; P. falciparum luciferase growth in erythrocytes, 48 h; 310,000 compounds, 5.9% hits; Potency, µM (top dose mostly 28.7 µM), actives largely listed as inhibitors
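In quantitative HTS format, infected erythrocytes bearing luciferase-reporter parasites were treated for a single generation at 37 C. Luminescence after adding detection reagent served as the growth measure.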
Pf growth 96h – inhibits malaria parasite growth, 96 h. 320,000 compounds, 6.9% hits. Potency, µM (top dose mostly 28.7 µM), hits mostly inhibitors. AID 504834. P. falciparum luciferase reporter growth, 96 h
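Erythrocytes infected with luciferase-expressing P. falciparum were dispensed at 2% hematocrit and 0.05% parasitemia (final), then incubated with compounds 96 hours at 37 C in 5% CO2. Luminescence after detection reagent addition reported growth.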
Sm TGR inh – S. mansoni TGR enzyme inhibition. Q962Y6. purified TGR, DTNB reduction, TNB absorbance 405 nm. Potency, µM (top dose mostly 114 µM), most hits filed as inhibitors. 360,000 compounds, 3% hits. AID 485364; further: nearly all actives have a fitted effect of over 60% in size
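First, TGR (20 nM dispensed) and NADPH were mixed with compound. Second, a 15 min room-temperature incubation followed. Third, further NADPH and then DTNB were added to start the reaction. Finally, TNB absorbance was monitored kinetically.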
Numbers stand for hits; – = inactive; ? = inconclusive; · = no result shown; [ ] = remark or other dose. Unless noted, the call rests on the fitted dose curve; in most records, active means well fitted curve in the direction sought with a large enough effect; inconclusive means small, poorly fitted or top-dose-only effect, or another doubt; inactive means no such curve, though single readings can be large; an effect the other way counts as inactive or inconclusive.

SMILES	SARS PLP yeast	Pf growth 48h	Pf growth 96h	Sm TGR inh
COc1ccccc1C(=O)COC(=O)CCNS(=O)(=O)c1ccc(C)c(C)c1	–	–	–	–
O=C(Cn1cnc2ccccc2c1=O)N1CCN(S(=O)(=O)c2ccc(F)cc2)CC1	–	?	?	–
COc1ccc(CN2CC(=O)N(c3ccc(Cl)cc3)C2=S)cc1OC	–	13µM	?	–
COc1ccc(C(=O)C/C(=C\C(=O)c2ccc(C)cc2)c2ccccc2)cc1	–	?	10µM	–
COc1ccc(C(C)(C)C)cc1NC(=O)CCCN1C(=O)CN(C)C1=O	–	–	–	–
O=C1NC(=O)N(Cc2cccs2)C(=O)/C1=C/c1ccc(N2CCOCC2)cc1	–	–	–	?
Cc1noc(C)c1CSCC(=O)N1CCN(c2ccc([N+](=O)[O-])cc2)CC1	–	·	12µM	–
Cc1ccc(N(C(=O)Cn2nnc(-c3ccc(F)cc3)n2)C(C(=O)NC(C)(C)C)c2ccncc2)cc1 (configuration not stated)	–	4.7µM	–	·
CSc1sc(C(=O)N2CCCCC2)c(-c2cccs2)c1C#N	–	–	–	–
CC(=O)O[C@]1(C(C)=O)CC[C@H]2[C@@H]3C=C(Cl)C4=CC(=O)CC[C@]4(C)[C@H]3CC[C@@]21C	–	12µM	?	?
Cc1nn2c(=O)cc(COC(=O)c3cccc(NC(=O)c4cccs4)c3)nc2s1	·	·	·	–
CCCCCCCCCC(CC)c1ccc(S(=O)(=O)O)cc1 (configuration not stated)	·	–	–	·
O=C1c2cccnc2C(Nc2cccc(F)c2)N1Cc1ccco1 (configuration not stated)	–	–[5.75 µM]	–	35µM
N#Cc1c(Nc2ccccc2)c(C=NCCN2CCOCC2)c[nH]c1=O	–	–	9.3µM	–
O=C(CCC1CCCN(C(=O)c2cncs2)C1)NCc1ccc(F)c(F)c1 (configuration not stated)	–	–	8.3µM	–
CCOc1ccc(NC(=O)CSc2nc(=O)[nH]c3c2CCC3)cc1	·	·	·	–
CCOc1ccc(-c2nc(SCC(=O)c3ccccc3)n[nH]2)cc1	·	·	·	–
O=C(CC(c1ccccc1)c1ccco1)Nc1nccs1 (configuration not stated)	–	10µM	9.3µM	?
CCOC(=O)c1cnc2ccc(OCC)cc2c1N1CCN(C)CC1	–	8.3µM	–	–
CCOC(=O)Cc1nnc(Nc2ccc(C)cc2C)c2ccccc12	–	–	4.7µM	–
COc1ccc(C)cc1NC(=O)CCNS(=O)(=O)c1cccc2nonc12	–	–	–	–
COc1ccc(Nc2cc(C)nc3ccc(OC)cc23)cc1	–	?	–	–
O=C(c1cccs1)N1CCC(N2CCN(c3ccccc3)CC2)CC1	–	–	3.3µM	?
CCCCCCSc1ccc([C@H]2N[C@@](CC(C)C)(C(=O)OC)[C@H]3C(=O)N(C)C(=O)[C@@H]23)cc1OC	–	6.57µM	4.65µM	–
O=C(CN1CCN(S(=O)(=O)c2ccc(F)cc2)CC1)c1ccc(O)c(O)c1	–	–	–	22µM
SMILES	SARS PLP yeast	Pf growth 48h	Pf growth 96h	Sm TGR inh
O=C(NCc1ccco1)c1ccc(N2CCOCC2)c([N+](=O)[O-])c1	–	–	?	·
O=C(CN(Cc1cccs1)C(=O)CSc1nnc(COc2ccccc2)o1)NC1CCCCC1	–	13.1µM	–	–
COc1ccc(-c2csc(C3=C(O)CN(C(C)C)C3=N)n2)cc1OC	–	10µM	?	–
C=CCn1c(SCc2nc3ccccc3[nH]2)nnc1-c1ccccn1	–	–	10.4µM	–
O=C(C1COc2ccccc2O1)N1CCN(Cc2ccccc2)CC1 (configuration not stated)	–	–	8.28µM	?
CCCOC(=O)C1=C(C)NC2=C(C(=O)CC(C)(C)C2)C1c1cccnc1 (configuration not stated)	–	?	10µM	–
c1ccc2c(c1)[nH]c1c(N3CCCC3)ncnc12	–	?	2.6µM	–
CC1(C)Cc2c(C#N)c(SCCC#N)nc(N3CCOCC3)c2CO1	–	?	?	–
CCOC(=O)c1cc(-c2ccccc2)n(CCC(=O)O)c1C	–	·	–	–
COc1ccc(C(CCN2CCOCC2)c2c(OC)cc(OC)c3ccc(=O)oc23)cc1 (configuration not stated)	–	·	·	·
CCc1cc(C(=O)N(CC)CC(=O)Nc2ccc(OC)cc2)sc1C	–	?	?	–
Cc1cccc(CN2CCN(C(c3ccccc3)c3ccc(Cl)cc3)CC2)c1 (configuration not stated)	–	?	9.28µM	–
COc1cc(O)c(C(CCN2CCCC2)c2ccc(N(C)C)cc2)c(OC)c1 (configuration not stated)	–	2.94µM	3.29µM	?
O=C(Cn1c(=O)oc2cc(S(=O)(=O)N3CCCCCC3)ccc21)Nc1ccc(F)cc1F	·	·	·	–
Cc1ccnc(NC(=O)c2cc([N+](=O)[O-])cc([N+](=O)[O-])c2)c1	–	?	–	–
O=C(O)c1cc(S(=O)(=O)N2CCCCC2)ccc1Cl	–	–	?	–
COc1ccc(CCNC(=O)C2CCN(S(=O)(=O)c3cnc[nH]3)CC2)cc1OC	–	–	?	–
CC(C)C(=O)N1CCN(c2ccc(NC(=S)NC(=O)c3cc4ccccc4o3)cc2)CC1	–	–	5.22µM	?
CCNc1nc(Oc2ccc(=O)[nH]n2)nc(N2CCOCC2)n1	–	·	–	–
COc1cc2[nH]c(C(=O)N(C)Cc3ccccc3)cc2c(OC)c1OC	–	?	?	–
O=C(COC(=O)C12CC3CC(CC(Br)(C3)C1)C2)Nc1cccc(S(=O)(=O)N2CCOCC2)c1	–	·	·	·
Cc1ccc(-c2nn(-c3ccccc3)c3[nH]c(=O)c(CNCc4ccccc4)cc23)cc1	–	1µM	–	–
Cc1cccc(N2CCN(C(=O)n3ccnc3)CC2)c1C	–	?	12µM	–
O=C1CN(C(=O)c2cccc(Br)c2)c2ccccc2N1	–	–	–	–
CC(Sc1nnc(NC2CC2)s1)C(=O)Nc1ccc(N2CCOCC2)cc1 (configuration not stated)	–	–	–	–
COC(=O)c1ccc(CSc2nc(C)nc3sc(C)c(C)c23)o1	–	–	–	100µM
O=C(Nc1ccc(-c2nc3ncccc3o2)cc1)c1ccco1	–	–	·	20µM
NC12CC3CC(C1)CC(CO)(C3)O2	–	–	8.3µM	–
COc1ccc(NC(=O)Cn2c(CCC(=O)O)ccc2-c2ccccc2)cc1Cl	·	·	·	–
Cc1ccc(-n2c(=O)c3c(C)c(C(=O)N(C)C)sc3n(CC(=O)C(C)(C)C)c2=O)cc1C	·	·	·	–
